Compounds with a hit are over-represented: about 3.9% of the library has one in this group of screens.
D1 antagonist: Antagonist of Human D 1 Dopamine Receptor: qHTS; HEK293 TREx D1 cells, calcium flux, dopamine EC80; hits give low values; activity change, negative = inhibition, % at 10 µM; 360,000 tested, 3.2% active; in the data active means activity change below about -30%
Target sequence (P21728 whole entry, looked up): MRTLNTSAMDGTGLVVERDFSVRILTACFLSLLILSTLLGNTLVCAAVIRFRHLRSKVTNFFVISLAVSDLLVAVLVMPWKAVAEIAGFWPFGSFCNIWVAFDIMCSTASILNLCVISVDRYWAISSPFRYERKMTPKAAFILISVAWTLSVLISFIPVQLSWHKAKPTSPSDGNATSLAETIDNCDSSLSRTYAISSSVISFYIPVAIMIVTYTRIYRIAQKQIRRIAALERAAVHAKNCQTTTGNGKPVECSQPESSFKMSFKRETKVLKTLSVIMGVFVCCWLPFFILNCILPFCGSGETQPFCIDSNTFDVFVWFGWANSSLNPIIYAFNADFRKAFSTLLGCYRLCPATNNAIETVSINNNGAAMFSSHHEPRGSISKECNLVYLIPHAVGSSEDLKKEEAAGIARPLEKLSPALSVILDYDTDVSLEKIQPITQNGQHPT
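Compound effects on dopamine-evoked calcium signalling were measured in tetracycline-induced HEK293 Trex D1 cells. Dopamine at EC80 followed a 180 s compound pre-read, and fluorescence was tracked kinetically for 180 s more.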
D1 ag: Allosteric Agonists of the Human D1 Dopamine Receptor: qHTS; D(1A) dopamine receptor (Homo sapiens), P21728; HEK293 T-REx D1 cells, calcium flux, agonist mode; activation, % at 2 µM; 360,000 tested, 1% active; AID 504660, 2011; in the data active means activation above about 30%
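Inducible HEK293 T-REx D1 cells, force-coupled to calcium signalling, were plated at 4000 cells/well with tetracycline and held overnight at 30 C. After no-wash calcium dye loading, compound-evoked calcium rise over 180 s flagged agonists.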
GALK inh: qHTS Assay for Inhibitors of Human Galactokinase (GALK) | P51570 | Purified GALK, Kinase-Glo residual ATP luminescence | Potency, µM (highest dose often 57.5 µM), most hits filed as inhibitors | 270,000 tested, 0.007% active
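Luminescence from leftover ATP (Ultra-Glo luciferase/luciferin) served as read-out after a 1 h room-temperature reaction of 5 nM GALK with 35 uM ATP and 100 uM galactose.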
D1 PAM: Potentiators of Human D1 Dopamine Receptor: qHTS. D(1A) dopamine receptor (Homo sapiens), P21728. HEK293 TREx D1 cells, calcium flux, dopamine EC20 potentiation. potentiation, % at 10 µM. 360,000 tested, 0.036% active. AID 504651, 2011; in the data active means potentiation above about 30%
USP2a block: qHTS Assay for Inhibitors of Ubiquitin-specific Protease USP2a Using CHOP2 as the Reporter | Potency, µM (series often up to 38.3 µM), hits mostly inhibitors | Ubiquitin carboxyl-terminal hydrolase 2 (Homo sapiens), O75604 | AID 463254, 2010 | USP2 core, Ub-CHOP2 coupled fluorogenic reporter, 485/531 | 330,000 tested, 0.01% active
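USP2 core (10nM final) preincubated 30min RT with compound in 20mM Tris-HCl pH 8.0, 2mM CaCl2, 2mM beta-mercaptoethanol, 0.05% CHAPS; 25nM Ub-CHOP2 plus 25nM reporter substrate added, fluorescence (Ex485/Em531) read after 60min.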
Eya2 phos inh: qHTS Assay for Inhibitors of the Phosphatase Activity of Eya2 | Protein phosphatase EYA2 (Homo sapiens), O00167 | recombinant Eya2, OMFP fluorescence dephosphorylation (OMFP is methylfluorescein phosphate) | Potency, µM (titrated, usually from 76.9 µM), usual class: inhibitors | 330,000 tested, 0.006% active
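Eya2 protein (added as 0.2 uM solution) was preincubated with compound for 10 min at ambient temperature in 50 mM HEPES pH 7.5, 50 mM NaCl, 5 uM MgCl2, 0.05% BSA, 1 mM DTT. OMFP (added at 50 uM) then reacted 10 min; fluorescence read at 485/525 nm.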
A number is an active result; . = inactive; ? = inconclusive; / = no result shown. Unless noted, the call rests on the fitted dose curve; in most records, active means well fitted inhibition curve with a large enough effect; inconclusive means small, poorly fitted or top-dose-only effect, or effect the other way; inactive means flat fitted curve, though single readings scatter.

SMILES	D1 antagonist	D1 ag	GALK inh	D1 PAM	USP2a block	Eya2 phos inh
CCCCCCN1C=CC(=C/C=C(\C#N)C(=O)OCC)C=C1	.	178.2	.	.	.	?
Cc1cccc(C(=O)Nc2ccccc2C(=O)OCc2cc(=O)n3nc(C4CC4)sc3n2)c1	.	.	/	.	/	/
O=C(Nc1ccc(Cl)cc1)N1CCC(CN2CCCCCC2)CC1	.	.	/	.	/	/
O=C(CN1CCC(n2nnc3cc(F)ccc32)CC1)NC1CCCCC1	.	.	.	.	.	.
Brc1ccc(CN2CCN(Cc3c[nH]c4ccccc34)CC2)cc1	.	.	.	.	.	.
O=c1[nH][nH]cc1C=Nc1ccc(Cl)cc1	.	.	.	.	.	.
CC1(C)CC(=O)C2=C(C1)Nc1ccccc1NC2	-50.6	.	.	.	.	.
COc1ccc(S(=O)(=O)N2CCC(NC(=O)Nc3ccc(C)cc3)CC2)cc1	/	/	.	/	.	.
COc1ccc2c(Sc3ccccc3)c(C(=O)NCc3cc(Br)ccc3OC)[nH]c2c1	.	.	/	.	/	/
O=c1[nH]c(=O)n(Cc2ccccc2)c2nc(-c3ccc(C(F)(F)F)cc3)n(CCO)c12	-31	.	.	.	.	.
CC(=O)N1CCC2(CC1)CC(=O)c1cc(OCC(=O)N3CCOCC3)ccc1O2	-38	.	.	.	.	.
CCC(Sc1nc(-c2ccc(F)cc2)nc2c1Cc1c(CO)cnc(C)c1O2)C(=O)Nc1ccc(F)cc1 (configuration not stated)	.	.	/	.	/	/
Cc1ccccc1NC(=O)c1sc2nc3n(c(=O)c2c1C)N=C(c1ccccc1)CS3	.	.	/	.	/	/
CCc1ccc(/C=C2/SC(N3CCOCC3)=NC2=O)cc1	.	.	.	.	.	.
CCCOc1ccc(NC(=O)CC2C(=O)N(c3ccc(C)cc3)C(=O)N2C2CCCC2)cc1 (configuration not stated)	.	.	/	.	/	/
CCCCC(=O)Nc1c(C(=O)N2CCN(c3ccccc3)CC2)oc2ccccc12	-48	.	/	.	/	/
CN(C)CCNc1ncnc2c1cnn2-c1ccc(Cl)cc1	.	32.5	.	/	.	.
CCC(=O)N1CCCc2cc(S(=O)(=O)N3CCC(C(=O)Nc4ccc(C#N)cc4)CC3)ccc21	-59.3	.	/	.	/	/
Cc1csc(NC(=O)c2ccc(OCC3CCCO3)cc2)n1 (configuration not stated)	-59.0	.	.	.	.	.
CCOC(=O)C1CCCN(S(=O)(=O)c2ccc3[nH]c(=O)oc3c2)C1 (configuration not stated)	-41	.	/	.	/	/
O=C(NC1CSCC1OC(=O)c1ccccc1)c1ccccc1 (configuration not stated)	-39	.	.	.	.	.
CC(=O)c1ccc(NC(=O)Cn2c3ncccc3c(=O)n2-c2ccc(C)cc2)cc1	.	.	/	.	/	/
C#CCOCCOCCOCCNc1nc(N2CCN(C(=O)[C@H](Cc3cc4ccccc4[nH]3)n3cc([C@@H](N)C(C)CC)nn3)CC2)nc(N2CCN(C(=O)[C@H](CCCCN)n3cc([C@@H](N)CO)nn3)CC2)n1 (some centres not stated)	-35	.	.	.	.	.
O=c1oc2ccccc2cc1-c1cn2cc(Cc3ccc(Br)cc3)sc2n1	.	45	/	.	/	/
COc1ccc(-c2nnn(CC(=O)N(Cc3ccco3)C(C(=O)NCC3CCCO3)c3ccco3)n2)cc1 (configuration not stated)	.	.	.	.	.	.
Fc1ccc(CNC(=S)Nc2ccc(OC(F)F)cc2)cc1	-42.3	.	.	.	.	.
CC(C)(C)c1ccc(C(=O)NCC(=O)OC(C(=O)Nc2cc(C(F)(F)F)ccc2Cl)c2ccccc2)cc1 (configuration not stated)	.	.	/	.	/	/

Screening results from PubChem BioAssay.
